Reference: PubChem BioAssay AID929 (National Center for Advancing Translational Sciences (NCATS), 2007)
This is one part of the list. Records with an inconclusive call do not appear. The source made the active and inactive calls. The call rests on the fitted dose curve; in most records, active means well fitted inhibition curve with a large enough effect in the main read-out, with a control signal flat; inconclusive means small, poorly fitted or top-dose-only effect, or a change in a side signal; inactive means no such curve, though single readings can be large or run the other way.

These molecules were tested against Caspase-1 (Homo sapiens) (UniProt P29466) (assay: Concentration-Response Counterscreen for Redox Active Inhibitors of Caspase-1: Cysteine). Details: recombinant caspase-1, fluorogenic substrate, cysteine buffer; series mostly up to 57.5 µM.
Caspase-1 (Homo sapiens), sequence (P29466 120-297 limits assumed): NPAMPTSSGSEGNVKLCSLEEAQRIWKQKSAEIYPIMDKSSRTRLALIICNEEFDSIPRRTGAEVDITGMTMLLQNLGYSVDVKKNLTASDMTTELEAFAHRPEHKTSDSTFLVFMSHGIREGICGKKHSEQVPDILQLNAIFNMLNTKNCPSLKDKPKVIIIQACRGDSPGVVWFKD
Caspase-1 (Homo sapiens), sequence (P29466 317-404 limits assumed): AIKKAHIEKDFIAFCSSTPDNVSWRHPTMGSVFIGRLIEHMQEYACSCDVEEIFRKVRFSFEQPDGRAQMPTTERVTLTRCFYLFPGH
Text: NIH Molecular Libraries Screening Centers Network [MLSCN]
NIH Chemical Genomics Center [NCGC]
PI Name: Dr. James Wells,
Dr. Enrique Perez-Paya, Dr.Janice Williams, Dr. Dennis Wolan, a person
The caspases (Cysteine Aspartyl Protease) comprise a related family of 14 dimeric proteases that are critical mediators of apoptosis (programmed cell death) and inflammation. The caspases represent an important class of drug targets for stroke, ischemia, cancer and inflammatory diseases. […] One goal of this project was to identify compounds that act as allosteric inhibitors via stabilizing the procaspase form of the enzyme. […]
The biochemical assay was configured using purified caspase 1 at a high enzyme concentration to promote formation of the homodimers and thus facilitate the identification of allosteric inhibitors. […] After initiation of the assay with substrate the plates were rapidly read using an automated robotic system (Kalypsys, Inc.) to maintain consistent timing. […] Product formation was also measured after 1 hour. […]
Caspase 1 was prepared in buffer (50 mM HEPES pH 7.5, 50 mM KCl, 200 mM NaCl, 10 mM Cys (Aldrich cat# 861677), 0.1% CHAPS) at a concentration of 66.6 nM and 3 uL was dispensed to all wells using black solid Kalypsys 1536-well plates. […] The plates were then exposed using 405 nm excitation/520 nm emission filters for 4 sec and read at 20 sec intervals for 3 min. […]

SMILES | outcome
Cc1nc2c(C(=O)NCc3ccc4c(c3)OCO4)c[nH]n2c(=O)c1Cc1ccccc1F | inactive
